Here are results for 11 compounds from PubChem BioAssay (NCATS).

Records with an inconclusive call do not appear. Values without a mark were called inactive. Active and inactive are the calls of the source. Unless noted, calls come from the whole dose curve; as a rule, active = well fitted inhibition curve with a large enough effect; inconclusive = small, poorly fitted or top-dose-only effect; inactive = flat fitted curve, though single readings scatter. Bridge positions count the residues as written; N and C are the ends. Square brackets hold non-standard residues; d marks the D form. Peptide text beside a SMILES is read from it. * marks the point of attachment. Octanoyl(6-Me) = CCC(C)CCCCC(=O)*; Dab = NCC[CH](N)C(=O)O

The nature of assay [1]: Cell Viability - Jurkat (AID 426;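 active = dose-dependent loss of cell ATP signal giving a full or clear fitted curve, ranked by lower potency value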; note: potency is the fitted concentration of half-maximal effect). The following applies: qHTS. The procedure, abridged:
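qHTS, 1536-well; Jurkat E6-1, 5000 cells/well, complete medium; cpd 40 hr, 37 °C; CellTiter-Glo 20 min RT; luminescence. AC50 by Hill fit.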
In general terms: Quantitative high-throughput screening tests each substance at several concentrations.

A short description of assay [2]: Cell Viability - Hek293 (AID 427;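 active = compounds whose dose-response curve shows a full or clear partial loss of cell viability, called from curve shape rather than a numeric limit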;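 note: potency is the fitted concentration of half-maximal effect; cells exposed to compound for 40 hours at 37 °C before reading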). The following applies: qHTS. The procedure, abridged: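 HEK293 cells in complete medium were exposed to compound for 40 hr at 37 °C, then cellular ATP was read by CellTiter-Glo luminescence. Data were normalized to DMSO (basal) and 100 uM tamoxifen (100% inhibition), and AC50 came from Hill fits.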
Assay [3] is described as follows: Cell Viability - HepG2 (AID 433; calls by dose curve;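 note: potency is the fitted concentration of half-maximal effect; potency for ATP loss meaning cytotoxicity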). The following applies: qHTS. The method, boiled down:
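Read-out is luciferase-based quantitation of cellular ATP as a measure of viable HepG2 cells after 40 h treatment at 37 °C. Signal decrease is scaled between DMSO-only and 100 uM tamoxifen controls, with AC50 fitted by the Hill equation.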

Assay [4] is described as follows: Cell Viability - MRC5 (AID 434; calls by dose curve;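 note: potency is the fitted concentration of half-maximal effect; potency reflects cytotoxicity seen as loss of intracellular ATP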). The following applies: MRC5 lung fibroblast viability, qHTS. The procedure, abridged:
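qHTS cytotoxicity in human lung fibroblast MRC5 cells; 40 hr treatment, 37 °C; cellular ATP by luciferase luminescence; DMSO = 0%, 100 uM tamoxifen = 100% inhibition; Hill-fit AC50.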

Assay [5] in a line: Cell Viability - SK-N-SH (AID 435; calls by dose curve;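 note: potency is the fitted concentration of half-maximal effect; compound exposure lasted 40 h at 37 °C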). The following applies: SK-N-SH neuroblastoma cell viability qHTS. The procedure, abridged: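 Luminescent ATP signal served as the viability read-out after 40 hours of compound treatment of human neuroblastoma SK-N-SH cells. Concentration-response data, scaled between DMSO and 100 uM tamoxifen, gave AC50 values by standard Hill modeling.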
The nature of assay [6]: qHTS Assay for Identification of Small Molecule Inducers of Hypoxia Response (AID 2120; active = well fitted curve in the direction sought with a large enough effect in the signal ratio, with a control signal flat, not every such curve was filed as active; the % refers to the signal ratio). The following applies: hypoxia response reporter cells, beta-lactamase ratio readout; series mostly up to 104 µM. The method, boiled down:
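ME-180 HRE-bla cells plated in Opti-MEM/0.5% dialyzed FBS, rested 4-5 h, then dosed with compound titrations by pin tool. After 17 h at 37 degrees C, CCF4 dye loaded 2.5 h at RT; 460/530 nm ratio gave %Activity and AC50.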

The test system of another assay is 7G8. In words: qHTS profiling for inhibitors of Plasmodium falciparum proliferation (AID 504749). Note: nearly all actives have a fitted effect of over 60% in size. Note: potency is the fitted concentration of half-maximal effect. The following applies: P. falciparum in erythrocytes, SYBR Green DNA, 72 h; series mostly up to 28.7 µM. The method, boiled down:
(§1)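 Infected RBCs, 0.3% parasitemia/2.5% Hct final; cpd 72 h, 37 C, 5% CO2; lysis buffer with saponin/triton/SYBR Green I, o/n RT dark; FI 485/535; norm. to artemisinin (0.29 uM) and DMSO.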

In the next assay the test system is AS120. The assay is described as above. The following applies: P. falciparum in erythrocytes, SYBR Green DNA, 72 h; series mostly up to 28.7 µM. The procedure, abridged: as §1
The next assay deals with C2A. The description is as above. Conditions: P. falciparum in erythrocytes, SYBR Green DNA, 72 h; series mostly up to 28.7 µM. The procedure, abridged:
as §1

A further assay concerns CP191. Described as above. The following applies: P. falciparum in erythrocytes, SYBR Green DNA, 72 h; series mostly up to 28.7 µM. The procedure, abridged:
as §1

The test system of another assay is CP237. Described as above. The following applies: P. falciparum in erythrocytes, SYBR Green DNA, 72 h; series mostly up to 28.7 µM. The method, boiled down: as §1
The test system of a further assay is CP247. The description is as above. Conditions: P. falciparum in erythrocytes, SYBR Green DNA, 72 h; series mostly up to 28.7 µM. The procedure, abridged: as §1
The test system of another assay is CP256. The description is as above. Conditions: P. falciparum in erythrocytes, SYBR Green DNA, 72 h; series mostly up to 28.7 µM. The procedure, abridged: as §1
The test system of another assay is CP260. The assay is described as above. Conditions: P. falciparum in erythrocytes, SYBR Green DNA, 72 h; series mostly up to 28.7 µM. The procedure, abridged:
as §1

Another assay has as its system CP297. The assay is described as above. Conditions: P. falciparum in erythrocytes, SYBR Green DNA, 72 h; series mostly up to 28.7 µM. The procedure, abridged: as §1
The subject of another assay is DFO2036. The description is as above. Conditions: P. falciparum in erythrocytes, SYBR Green DNA, 72 h; series mostly up to 28.7 µM. The procedure, abridged: as §1
For a further assay, the system named is DIV14. The description is as above. The following applies: P. falciparum in erythrocytes, SYBR Green DNA, 72 h; series mostly up to 28.7 µM. The procedure, abridged:
as §1

The subject of a further assay is Dd2. The assay is described as above. Conditions: P. falciparum in erythrocytes, SYBR Green DNA, 72 h; series mostly up to 28.7 µM. The method, boiled down: as §1
For another assay, the system named is SC27B. Described as above. The following applies: P. falciparum in erythrocytes, SYBR Green DNA, 72 h; series mostly up to 28.7 µM. The method, boiled down:
as §1

The next assay relates to CP265. Described as above. Conditions: P. falciparum in erythrocytes, SYBR Green DNA, 72 h; series mostly up to 28.7 µM. The method, boiled down: as §1

With `O=C(O)c1ccccc1C(c1ccc(O)cc1)c1ccc(O)cc1`, the Potency in assay [1], in [2], in [3], in assay [4] and in [5] was more than 92 µM in each case. Further, the result in assay [6] was inactive.
For `CCC(C)CCCCC(=O)NC(CCN)C(=O)NC(C(=O)NC(CCN)C(=O)NC1CCNC(=O)C(C(C)O)NC(=O)C(CCN)NC(=O)C(CCN)NC(=O)C(CC(C)C)NC(=O)C(Cc2ccccc2)NC(=O)C(CCN)NC1=O)C(C)O` (stereo not drawn) ({Octanoyl(6-Me)}-[Dab]T[Dab][Dab][Dab]FL[Dab][Dab]T; lactam 4-C; configuration not given here), the Potency result with 7G8, in the assay with AS120, with C2A, in the assay on CP191, in the assay with CP237 and in the assay on CP247 was “inactive” throughout. Further, the Potency entry in the assay with CP256, in the assay on CP260, in the assay on CP297, with DFO2036, with DIV14 and in the assay on Dd2 was “inactive” throughout. In addition, the Potency entry in the assay on SC27B is “inactive”.
With `CC(C)(CO)C(O)C(=O)NCCCC(=O)O` (stereo not drawn), the Potency in the assay on AS120 was 0.0071 µM (active); in the assay with CP247 it was 0.0112 µM (active); with CP265 it was 0.0141 µM (active).
Regarding `CC1CCC(C(C)C)C(OC(=O)c2ccccc2O)C1` (stereo not drawn), the Potency entry with 7G8, in the assay with AS120, in the assay with C2A, in the assay with CP191, in the assay with CP237 and in the assay on CP247 was “inactive” throughout. Moreover, the Potency entry in the assay with CP256, with CP260, in the assay with CP265, in the assay with CP297, in the assay on DFO2036 and in the assay on DIV14 was “inactive” throughout. The Potency entry in the assay with Dd2 and in the assay with SC27B was “inactive” each time.
Regarding `CC(=O)O[C@@]12CO[C@@H]1C[C@H](O)[C@@]1(C)C(=O)[C@H](O)C3=C(C)[C@@H](OC(=O)C(O)[C@@H](NC(=O)OC(C)(C)C)c4ccccc4)C[C@@](O)([C@@H](OC(=O)c4ccccc4)[C@H]21)C3(C)C` (stereo partly drawn), the Potency is 0.398 µM (active) in the assay with 7G8; 0.0282 µM (active) in the assay with AS120; 0.0316 µM (active) with C2A; 0.0282 µM (active) with CP191; 0.0178 µM (active) in the assay on CP237; 0.0398 µM (active) with CP247. Also, the Potency in the assay on CP256 was 0.0316 µM (active); with CP260, 0.0251 µM (active); with CP265 it was 0.0794 µM (active); in the assay on CP297, 0.0953 µM (active); in the assay on DFO2036, 0.0224 µM (active); in the assay on DIV14, 1.2 µM (active). In addition, the Potency is 0.01 µM (active) in the assay on Dd2 and 0.199 µM (active) in the assay with SC27B.
For the compound `CC1(C)S[C@@H]2[C@H](NC(=O)COc3ccccc3)C(=O)N2[C@H]1C(=O)O`, the Potency result in the assay on 7G8, in the assay on AS120, with C2A, in the assay with CP191, in the assay with CP237 and with CP247 was “inactive” throughout. The Potency result in the assay on CP256, in the assay with CP260, with CP265, in the assay on CP297, in the assay with DFO2036 and in the assay on DIV14 was “inactive” each time. The Potency result with Dd2 and in the assay with SC27B was “inactive” throughout.
For `O=C1CCc2ccccc2O1`, the Potency in [1], in [2], in assay [3], in assay [4] and in assay [5] was more than 92 µM in each case. In addition, the result in assay [6] was inactive.
As for `c1ccc2scnc2c1`, the Potency in assay [1], in assay [2], in assay [3], in [4] and in [5] was more than 92 µM each time. The outcome in assay [6] was inactive.
In the case of `O=S(=O)(O)c1ccccc1`, the Potency in assay [1], in assay [2], in assay [3], in assay [4] and in [5] was more than 92 µM throughout. Further, in [6], the outcome was inactive.
With `Nc1nc(Cl)nc2c1ncn2C1CC(O)C(CO)O1` (stereo not drawn), the Potency entry with CP297 and in the assay with DIV14 was “inactive” each time.
`CCN1/C(=C/C=C/C=C/c2sc3ccccc3[n+]2CC)Sc2ccccc21`: the Potency was 0.891 µM (active) with 7G8; 5.01 µM (active) with AS120; 3.55 µM (active) with C2A; 3.55 µM (active) in the assay with CP191; 1.58 µM (active) in the assay with CP237; 4.47 µM (active) in the assay on CP247. Moreover, the Potency in the assay with CP256 is 4.47 µM (active); with CP260 it was 0.631 µM (active); in the assay on CP265, 5.01 µM (active); with CP297, 12 µM (active); with DFO2036, 3.55 µM (active); in the assay on DIV14 it was 8.49 µM (active). Besides, the figures for the Potency with Dd2 and with SC27B were 2.24 µM (active) and 6.31 µM (active), respectively.
